High-throughput results deposited in PubChem by several laboratories.
Shown are actives, neighbours in structure and some others; about 4.7% of the full set was active somewhere.
TROY signal inh: inhibitors of TROY-dependent NF-kB signaling; Q293 LMP1-TROYcd NF-kB luciferase reporter, 4 h; inhibition, % at 10 µM; 0.98% of 360,000 active; AID 1347056;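 active = compounds whose plate-normalised and pattern-corrected inhibition of the luciferase reporter signal at the single screening dose is 50% or more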
TWEAK-Fn14 inh: inhibitors of TWEAK-Fn14 interaction signaling; TWEAK-stimulated Fn14 reporter cells, luciferase luminescence, 8 h; inhibition, % at 10 µM; 2% of 360,000 active; AID 1159606; in the data active = inhibition above about 50%
LMP1 NFkB inh: Epstein-Barr LMP1 NF-kappaB reporter inhibition. 0.69% of 350,000 active. AID 504558. inhibition, % at 12.5 µM. LMP1-induced NF-kappaB luciferase reporter cells, luminescence; in the data active = inhibition above about 41%; inconclusive = no clear call, values can overlap the other calls
HSP90 refold inh: blocks HSP90-mediated luciferase refolding in reticulocyte lysate; 0.91% of 290,000 active; Rabbit reticulocyte lysate, luciferase refolding luminescence, 3 h; inhibition, % at 5.6 µM;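 active = inhibition above the screen-wide mean plus 3 SD, computed separately per campaign, cut at about 16% in these data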;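 note: inhibitors lower the luminescence because luciferase stays unfolded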
HSF1 inh: HSF1 inhibition. NIH3T3-HGL HSE-luciferase, MG132-induced, luminescence 8 h; hits give low values. activity change, negative = inhibition, % at 7.5 µM (by protocol). 0.77% of 300,000 active. AID 2098;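 active = more than half of replicate wells show activity change below -50%, luminescence cut by over half; inconclusive = some wells, but at most half, below -50%; inactive = no replicate well below -50%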;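 note: luciferase reports HSF-1 transcriptional activity via heat shock element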
HSF1 activator: increases HSF-1 driven luciferase reporter signal. NIH3T3-HGL HSF-1 luciferase reporter, MG132, 8 h; 100% = twice DMSO control signal. activation, % at 9 µM. AID 504408. 1.7% of 300,000 active;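 active = mean replicate activation of at least 50% with a set share of replicates each reaching 50%; inconclusive = only one of those two conditions met; inactive = mean below 50% and too few replicates reaching it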
Of the large screens only hits and unclear results are named; the others gave an inactive call.

O=C(c1cc2ccccc2o1)N1CCN(Cc2nc3ccccc3s2)CC1	none (no result: HSP90 refold inh, HSF1 inh, HSF1 activator)
CC(C)C[C@H]1CN([C@@H](Cc2ccccc2)CN2CCC[C@@H]2CN2C(=O)C(=O)NC[C@@H]2Cc2ccccc2)C(=O)C(=O)N1CC1CCCCC1	none (no result: LMP1 NFkB inh, HSP90 refold inh, HSF1 inh, HSF1 activator)
O=[N+]([O-])c1ccc2nc(-c3ccccc3)oc2c1	HSF1 activator 62
Cc1ccc(OCC(=O)Nc2ccccc2C(=O)N2CCCCC2)cc1	HSF1 inh -53
Cc1nc2cc(-c3ccccc3)nn2c(N)c1-c1ccccc1	TROY signal inh 73, TWEAK-Fn14 inh 74 (no result: HSP90 refold inh, HSF1 inh, HSF1 activator)
C[C@@H]1CN([C@@H](C)CO)C(=O)CCCn2nncc2CO[C@@H]1CN(C)S(=O)(=O)c1cccc(F)c1	none (no result: HSP90 refold inh, HSF1 inh, HSF1 activator)
C/C(=N\NC(=O)c1ccc(Cl)cc1)c1ccccn1	none
CCc1nc2c(OCCOC)cccn2c1N(C)C(=O)c1ccco1	none (no result: LMP1 NFkB inh, HSP90 refold inh, HSF1 inh, HSF1 activator)
CC[C@H](C)Cc1cn([C@@H](CCCCN)C(=O)NCCCCCCCCCCC(=O)N2CCNCC2)nn1	none (no result: HSP90 refold inh)
Cc1cc(C)c(C#N)c(SCc2ccc([N+](=O)[O-])cc2)n1	HSF1 activator 53
CC1(C(=O)NS(=O)(=O)c2cccc(C#N)c2)CCN1C(=O)CC1CCCC1 (stereo not given)	none (no result: LMP1 NFkB inh, HSP90 refold inh, HSF1 inh, HSF1 activator)
Cc1ccc(F)c(S(=O)(=O)NC(=O)C2(C)CCN2C(=O)CCC2CCCC2)c1 (stereo not given)	none (no result: LMP1 NFkB inh, HSP90 refold inh, HSF1 inh, HSF1 activator)
c1ccc(-n2nnnc2-n2cnc3ccccc32)cc1	TWEAK-Fn14 inh 54
COc1cc2ccccc2ccc1=NO	TWEAK-Fn14 inh 62 (no result: HSP90 refold inh, HSF1 inh, HSF1 activator)
CC[C@H](C)Cc1cn([C@@H](CCCN=C(NC(=O)OC(C)(C)C)NC(=O)OC(C)(C)C)C(=O)NCCCCCCCCCCC(=O)N2CCN(C(=O)OC(C)(C)C)CC2)nn1	TROY signal inh 81.0, TWEAK-Fn14 inh 59.9 (no result: HSP90 refold inh)
Cc1ccc(C(=O)OCC(=O)NCc2ccccc2)s1	none (no result: HSP90 refold inh, HSF1 inh, HSF1 activator)
Cc1ccc(Cl)c2c1=NC(=O)C=2c1[nH]c(=S)[nH]c1O	HSF1 activator 126
COCC(=O)N(C)c1nnc(-c2ccccn2)s1	LMP1 NFkB inh 50
CSc1ccc(C2c3[nH]c4ccccc4c3CCN2C(=O)c2cc(C)n(C)n2)cc1 (stereo not given)	HSF1 activator 53.3 (no result: TROY signal inh, TWEAK-Fn14 inh, LMP1 NFkB inh)
CC(=O)Nc1cccc(-c2csc(Nc3ccc(C)cn3)n2)c1	HSF1 activator 67
COCCCNC(=O)c1cccc2c(-c3cccc(C(N)=O)c3)coc12	none (no result: LMP1 NFkB inh, HSP90 refold inh, HSF1 inh, HSF1 activator)
CC1=CCC[C@@H]2[C@]3(CC/C(=C/CO)CO)CO[C@@]2(C1)[C@@H](O)C[C@H]3C	none (no result: LMP1 NFkB inh, HSP90 refold inh, HSF1 inh, HSF1 activator)
CCCC1Cc2c(sc3nc(SC)nc(N)c23)CO1 (stereo not given)	TWEAK-Fn14 inh 68 (no result: HSF1 inh, HSF1 activator)
O=C(Cn1ncc(Cl)c(Cl)c1=O)NCC1CCCCC1	TWEAK-Fn14 inh 97, LMP1 NFkB inh 86 (no result: HSF1 inh, HSF1 activator)
CCOC(=O)C1(C)CCN1C(=O)c1ccc(OC)c(OC)c1 (stereo not given)	none (no result: LMP1 NFkB inh, HSP90 refold inh, HSF1 inh, HSF1 activator)
CCC(C)NC(=O)C1(C)CCC(=O)N1Cc1ccccc1OC (stereo not given)	HSF1 inh -74
OC(c1ccccc1)c1nc(-c2cncnc2)cs1 (stereo not given)	none (no result: LMP1 NFkB inh, HSP90 refold inh, HSF1 inh, HSF1 activator)
C(CCN1CCOCC1)CN1CCOCC1	TROY signal inh 63.9 (no result: LMP1 NFkB inh, HSP90 refold inh, HSF1 inh, HSF1 activator)
CSc1ccccc1NC(=O)C(C)N(C)CC(=O)N1CCN(Cc2ccccc2)CC1 (stereo not given)	LMP1 NFkB inh 72 (no result: HSP90 refold inh, HSF1 inh, HSF1 activator)
COc1ccc(S(=O)(=O)N(C)C[C@H]2OCc3cnnn3CCCC(=O)N([C@@H](C)CO)C[C@H]2C)cc1	none (no result: HSP90 refold inh, HSF1 inh, HSF1 activator)
NC(=O)NC(=O)COC(=O)CCCSc1nc2ccccc2s1	TWEAK-Fn14 inh 61.3
Cc1ccc(Nc2nc(CSc3nnc(-c4ccncc4)n3C)cs2)cc1	TWEAK-Fn14 inh 53
O=C(NCc1ccccc1)C1c2ccccc2OCC(=O)N1CCc1c[nH]c2ccccc12 (stereo not given)	none (no result: LMP1 NFkB inh, HSP90 refold inh, HSF1 inh, HSF1 activator)
CCNC(=S)Nc1ccc(Oc2ccccc2)cc1	none
O=C1NC[C@H](CCCCN2C[C@H](Cc3ccccc3)N(CCc3ccc(O)cc3)C(=O)C2=O)N(CCC2CCCCC2)C1=O	none (no result: LMP1 NFkB inh, HSP90 refold inh, HSF1 inh, HSF1 activator)
COc1ccc(CN2C(=O)C(CC(=O)NCC3CCCCC3)CC(C(=O)N(C)C)=C2C)cc1 (stereo not given)	none (no result: HSP90 refold inh, HSF1 inh, HSF1 activator)
CCOC(=O)[C@]12CCC=C1N(Cc1cccc3ccccc13)C(=O)[C@H](CC(=O)NCCCN1CCCC1=O)C2	none (no result: LMP1 NFkB inh, HSP90 refold inh, HSF1 inh, HSF1 activator)
COc1ccc(NC(=S)Nc2ccc3nc(C)c(C)nc3c2)cc1	none
Cc1ccc2ccccc2c1C(O)c1ncc(-c2ccccc2)[nH]1 (stereo not given)	none (no result: LMP1 NFkB inh, HSP90 refold inh, HSF1 inh, HSF1 activator)
CCCOc1ccc(-c2cn3ccccc3n2)cc1[N+](=O)[O-]	none
O=C1CN(C(=O)Cn2ncc(Cl)c(Cl)c2=O)c2ccccc2N1	TROY signal inh 70, TWEAK-Fn14 inh 94
O=C(N/N=C/c1cn(-c2cccs2)nc1-c1ccccc1)c1ccccc1O	TROY signal inh 61.9, TWEAK-Fn14 inh 90.8
CCCN(Cc1cc2cc(OC)ccc2[nH]c1=O)C(=O)c1ccco1	none
CC(=O)Nc1ccc(C(=O)OCC(=O)Nc2ccccc2Sc2ccccc2)cc1	none
O=C(c1ccccc1)C(CN1CCCCC1)c1ccccc1 (stereo not given)	TWEAK-Fn14 inh 71, LMP1 NFkB inh 55 (no result: HSP90 refold inh, HSF1 inh, HSF1 activator)
Cc1ccc(-c2nc(N)sc2C)cc1	TROY signal inh 88
OC(c1ccc(-c2ccccc2)cc1)c1ncc(-c2ccccc2F)[nH]1 (stereo not given)	none (no result: LMP1 NFkB inh, HSP90 refold inh, HSF1 inh, HSF1 activator)
CC1=C(C(=O)N(C)C)CC(CC(=O)NC2CCCCC2)C(=O)N1CCC1=CCCCC1 (stereo not given)	none (no result: HSP90 refold inh, HSF1 inh, HSF1 activator)
O=c1cc(/C=C/c2ccccc2)oc2c1ccc1ccccc12	TWEAK-Fn14 inh 64
CCc1nc2ccc(C(=O)NCCNC(C)=O)cn2c1N(CC)CCOC	none (no result: LMP1 NFkB inh, HSP90 refold inh, HSF1 inh, HSF1 activator)
COc1ccccc1NC(=O)CSc1nnc(-c2ccncc2)o1	HSF1 inh -63
Cc1cc(C)c2c(c1)CC(C)(C)CC2=O	none (no result: HSP90 refold inh, HSF1 inh, HSF1 activator)
CCOc1ccc(OCCC(=O)OCC(=O)Nc2cc(OCC)c(N3CCOCC3)cc2OCC)cc1	HSF1 activator 111.2 (no result: HSP90 refold inh)
CC1=C(C(=O)N(C)C)CC(CC(=O)NCc2cccs2)C(=O)N1CCC1=CCCCC1 (stereo not given)	none (no result: HSP90 refold inh, HSF1 inh, HSF1 activator)
Cc1cccc(C(=O)Oc2ccc(/C=N/NC(=O)c3ccc(O)cc3)cc2)c1	TROY signal inh 52.0
Cn1cc(C(=O)Nc2ccc(Cl)cc2)c(C(F)(F)F)n1	none
Cc1cc(-c2nc3cc(F)ccc3s2)ccc1N	TWEAK-Fn14 inh 75 (no result: HSP90 refold inh, HSF1 inh, HSF1 activator)
Cc1cc(Cl)ccc1OCC(=O)Nc1nc(-c2cccnc2)cs1	HSF1 inh -60
OC(c1ccccc1)(c1nc(-c2cccc3cccnc23)cs1)C(F)(F)F (stereo not given)	none (no result: LMP1 NFkB inh, HSP90 refold inh, HSF1 inh, HSF1 activator)
Cc1ccn(CCC(=O)N2CCCC(N3CCN(c4ccccc4C)CC3)C2)n1 (stereo not given)	none (no result: HSP90 refold inh, HSF1 inh, HSF1 activator)
CCCN1CNC(=S)N(Cc2ccccc2)C1	none
C/C(=N\Nc1ccc(Cl)c(C(=O)O)c1)c1cccs1	none
